# Test results from PubChem BioAssay AID1728 (National Center for Advancing Translational Sciences (NCATS), 2009).
# The list shows a part of the results. Results filed as inconclusive are left out. Unmarked numbers belong to inactive results. Calls come from the whole dose curve; as a rule, active = well fitted curve in the direction sought with a large enough effect; inconclusive = small, poorly fitted or top-dose-only effect, or another doubt; inactive = no such curve, though single readings can be large or run the other way.
# Biological target: RAF proto-oncogene serine/threonine-protein kinase (Homo sapiens) (UniProt P04049)
# Sequence (P04049 whole entry, looked up): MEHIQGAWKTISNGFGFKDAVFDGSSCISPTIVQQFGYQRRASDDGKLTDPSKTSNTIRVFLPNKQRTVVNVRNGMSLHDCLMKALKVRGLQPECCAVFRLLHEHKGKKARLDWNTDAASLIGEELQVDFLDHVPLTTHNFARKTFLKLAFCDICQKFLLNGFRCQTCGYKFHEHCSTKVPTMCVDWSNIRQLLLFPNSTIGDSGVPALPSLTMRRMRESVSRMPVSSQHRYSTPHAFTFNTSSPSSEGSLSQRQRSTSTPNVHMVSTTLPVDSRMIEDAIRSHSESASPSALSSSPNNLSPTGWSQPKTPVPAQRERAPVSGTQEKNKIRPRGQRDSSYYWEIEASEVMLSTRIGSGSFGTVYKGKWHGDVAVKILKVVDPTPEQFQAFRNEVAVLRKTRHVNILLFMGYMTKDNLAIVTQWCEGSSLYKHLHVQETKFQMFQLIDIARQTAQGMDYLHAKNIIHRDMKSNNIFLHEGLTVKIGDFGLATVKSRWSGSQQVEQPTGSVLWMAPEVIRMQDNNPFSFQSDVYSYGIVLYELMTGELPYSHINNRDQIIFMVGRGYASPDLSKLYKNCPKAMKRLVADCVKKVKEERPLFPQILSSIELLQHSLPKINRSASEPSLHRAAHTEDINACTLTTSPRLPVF
# Test: Assay for Inhibitors of the ERK Signaling Pathway using a Homogeneous Screening Assay: c-Raf Inhibition
# Details: homogeneous biochemical assay; series mostly up to 76.9 µM; activity change, negative = inhibition: at the top concentration
# Excerpt: qHTS Assay for Inhibitors of the ERK Signaling Pathway using a Homogeneous Screening Assay
# NIH Chemical Genomics Center [NCGC]
# NIH Molecular Libraries Screening Centers Network [MLSCN]
# Assay Submitter (PI): Dr. Wei Zheng, NCGC/NIH
# The Ras/extracellular-signal-regulated kinase (ERK) mitogen activated protein (MAP) kinase signaling pathway (ERK1/2 cascade) plays is a key role in transmitting signals from the cell surface to the nucleus (Nishida and Gotoh 1993; Chang and Karin, 2001). The cascade is initiated by the small G-protein Ras, which recruits Raf […], where activation occurs. Alternatively, this pathway can be activated by elevating intracellular cAMP.
# Activation of the ERK pathway is essential in increased cell division and cell survival. Sustained and constitutive activation of the ERK pathway, however, has been linked to uncontrolled cell proliferation, increased cell survival, and tumor progression. Thus, the ERK has been as an attractive target for cancer chemotherapy in the past few years (Sebolt-Leopold and Herrera, 2004). […]
# The HTRF kinase assay (components supplied as kit by Cisbio) was chosen for the EGFR and EGFR mutant enzyme assays that applied the time resolved fluorescence resonance energy transfer (TR-FRET) principle. […]
row,Structure (SMILES),"activity change, negative = inhibition"
1,O=[N+]([O-])c1ccccc1N/N=C1\CCc2ccccc21,-15.1%
2,CN(C)c1ccc(Nc2c3c4c(cccc4n(C)c2=O)C(=O)c2ccccc2-3)cc1,-9.46%
